From PubChem BioAssay (NCATS) come the findings set out here.

A short description of assay [1]: Stat Signaling Pathway (AID 446; active means well fitted curve in either direction with a large enough effect, not every such curve was filed as active;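 further: ME-180 cervical cancer cells given 40 pM IL-6 alongside compound; SIE-controlled beta-lactamase reporter measured as 460/530 nm FRET emission ratio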). The essentials: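 Normalization used AC90 stimulation (300 pM IL-6) and AC90 inhibition (125 nM pan-JAK inhibitor at 40 pM IL-6). The underlying signal is SIE-driven beta-lactamase in ME-180 cells after 5 h IL-6 exposure with compound.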
The target of assay [2] is 3',5'-cyclic-AMP phosphodiesterase 4B (Homo sapiens) (UniProt Q07343). In words: qHTS Assay for Inhibitors of PDE-IV (AID 607; active means well fitted activation curve with a large enough effect in the main read-out, with a control signal flat, not every such curve was filed as active). The essentials:
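HEK293 ACTOne cells with CNG channel (1000/well), endogenous PDE4; membrane potential dye, compounds up to 22.9 uM final. Fluorescence Ex 535/Em 590; RO 20-1724 (100 uM final) as reference.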
In general terms: Quantitative high-throughput screening tests each substance at several concentrations.

Assay [3] has as its target Dual specificity protein kinase CLK4 (Homo sapiens) (UniProt Q9HAZ1). Put plainly: qHTS Assay for Inhibitors of CDC-like Kinase 4 (Kinase-Glo Assay) (AID 1770). Further: nearly all actives have a fitted effect of over 65% in size. Further: potency means the concentration at half of the fitted maximal effect. The essentials: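 Recombinant human Clk4 (25 nM) phosphorylated RS repeat peptide (100 uM) with 1 uM ATP in Tris pH 7.5/MgCl2/EGTA/DTT/Triton buffer for 4.5 h at room temperature. Residual ATP was quantified by Kinase-Glo luciferase luminescence.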

The target in assay [4] is Lysosomal acid glucosylceramidase (Homo sapiens) (UniProt P04062). In words: Glucocerebrosidase-p2 (AID 348; in the data active means potency below about 10 µM; further: potency means the concentration at half of the fitted maximal effect). The note with it: purified GBA, blue fluorogenic substrate, 40 min. The essentials:
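Normal human glucocerebrosidase (0.2 nM) with blue fluorogenic substrate (80 uM final) in citrate/phosphate pH 5.9 with 10mM sodium taurocholate, 0.01% tween-20; 40 min RT, NaOH/glycine stop; fluorescence Ex 365/Em 440; AC50 from a titration from 0.6 nM upwards.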

The target in assay [5] is Dual specificity protein kinase CLK4 (Homo sapiens) (UniProt Q9HAZ1). In words: qHTS Assay for Inhibitors of CDC-like Kinase 4 (ADP-Glo Assay) (AID 1771). Further: nearly all actives have a fitted effect of over 70% in size. Further: potency means the concentration at half of the fitted maximal effect. Put shortly: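 ADP production was read by ADP-Glo luminescence after residual ATP depletion, following 1 h room-temperature reaction of 25 nM Clk4, 1 uM ATP and 100 uM RS peptide with MgCl2, EGTA, DTT and Triton X-100.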

The target is the same in assay [6]. In words: qHTS Assay for Inhibitors of CDC-like Kinase 4 (ADP-FP Assay) (AID 1795). Further: nearly all actives have a fitted effect of over 60% in size. Further: potency means the concentration at half of the fitted maximal effect. The essentials:
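Recombinant human Clk4 (6.25 nM) phosphorylated RS repeat peptide (100 uM) with 1 uM ATP in Tris pH 7.5/MgCl2/EGTA/DTT/Triton buffer for one hour. ADP was quantified by Transcreener competitive fluorescence polarization against an ADP calibration curve.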

For assay [7], the target named is Cytochrome P450 1A2 (Homo sapiens) (UniProt P05177). In words: p450-cyp1a2 (AID 410; calls by dose curve; further: potency means the concentration at half of the fitted maximal effect). The essentials:
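Luminescent demethylation readout: Luciferin-ME (100uM, equal to Km) turned over by 20nM CYP1A2 for 60 min at room temperature after NADPH regeneration addition, following 10 min compound preincubation. Normalization used 57 uM furafylline as full inhibition.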

The target of assay [8] is Cytochrome P450 3A4 (Homo sapiens) (UniProt P08684). Put plainly: qHTS Assay for Activators of Cytochrome P450 3A4 (AID 885). Further: nearly all actives have a fitted effect of over 65% in size. Put shortly:
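Human CYP3A4 dealkylates Luciferin-PPXE to luciferin, which luciferase detection converts to light. Substrate was at its KM (25uM), buffer 200mM KPO4, reaction 60 min at RT.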

Assay [9] has as its target Cytochrome P450 2C19 (Homo sapiens) (UniProt P33261). In words: qHTS Assay for Inhibitors and Substrates of Cytochrome P450 2C19 (AID 899). Further: nearly all actives have a fitted effect of over 60% in size. Further: potency means the concentration at half of the fitted maximal effect. The essentials:
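Luminescent read-out of luciferin formed from Luciferin-H EGE (10uM, equal to KM). Enzyme 5nM in 50mM KPO4; compound added, 10 min at 37C, then NADPH regenerating system for 60 min at 37C. Full inhibition defined by 57uM ketoconazole.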

Assay [10] concerns the target Cytochrome P450 3A4 (Homo sapiens) (UniProt P08684). In words: qHTS Assay for Inhibitors and Substrates of Cytochrome P450 3A4 (AID 884). Further: nearly all actives have a fitted effect of over 50% in size. Further: potency means the concentration at half of the fitted maximal effect. The essentials: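 Luminescent readout of luciferin produced by CYP3A4 (20 nM) dealkylation of Luciferin-PPXE, 25 uM (its KM). NADPH-driven reaction ran 60 min at RT after 10 min compound preincubation; data scaled to 57 uM ketoconazole as 100% inhibition.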

In assay [11] the target is Cytochrome P450 2C9 (Homo sapiens) (UniProt P11712). Put plainly: qHTS Assay for Inhibitors and Substrates of Cytochrome P450 2C9 (AID 883). Further: nearly all actives have a fitted effect of over 60% in size. Further: potency means the concentration at half of the fitted maximal effect. The essentials: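 10nM CYP2C9 + 100uM Luciferin-H (=KM), 25mM KPO4; cpd 10 min 37C; NADPH regen, 60 min 37C; stop/detect with P450 Glo-Buffer 20 min; luminescence. Norm. to 57uM sulphaphenazole as full inhibition.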
Assay [12] addresses Cytochrome P450 2D6 (Homo sapiens) (UniProt P10635). Put plainly: qHTS Assay for Inhibitors and Substrates of Cytochrome P450 2D6 (AID 891). Further: potency means the concentration at half of the fitted maximal effect; nearly all actives have a fitted effect of over 60% in size. Put shortly: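 Luminescent read-out of luciferin formed by 5 nM human CYP2D6 demethylating 30 uM Luciferin-ME EGE (Km level) over 60 min at room temperature after NADPH regeneration addition. Data normalized to full inhibition by 1.43 uM quinidine.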

A number with no mark means an inactive call. Results filed as inconclusive are left out. Activity calls are given as the source filed them. Unless noted, the call rests on the fitted dose curve; in most records, active means well fitted curve in the direction sought with a large enough effect; inconclusive means small, poorly fitted or top-dose-only effect, or another doubt; inactive means no such curve, though single readings can be large; an effect the other way counts as inactive or inconclusive. Where only a bound is given, the exact number is not on record here.

Chain of Cytochrome P450 2C9 (Homo sapiens) (P11712 whole entry, looked up): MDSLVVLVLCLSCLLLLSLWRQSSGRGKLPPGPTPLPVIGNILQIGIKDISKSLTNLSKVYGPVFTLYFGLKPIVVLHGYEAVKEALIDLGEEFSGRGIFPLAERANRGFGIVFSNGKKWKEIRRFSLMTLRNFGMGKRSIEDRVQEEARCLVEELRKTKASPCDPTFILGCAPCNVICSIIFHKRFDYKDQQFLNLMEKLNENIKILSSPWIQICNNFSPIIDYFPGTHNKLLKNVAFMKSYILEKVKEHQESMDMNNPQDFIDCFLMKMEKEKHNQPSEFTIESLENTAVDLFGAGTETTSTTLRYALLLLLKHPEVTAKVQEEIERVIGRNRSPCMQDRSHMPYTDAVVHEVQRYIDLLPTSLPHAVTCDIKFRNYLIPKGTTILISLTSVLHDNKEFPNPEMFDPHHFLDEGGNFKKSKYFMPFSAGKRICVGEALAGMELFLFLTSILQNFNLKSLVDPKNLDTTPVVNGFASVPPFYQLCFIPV
Chain of Cytochrome P450 3A4 (Homo sapiens) (P08684 whole entry, looked up): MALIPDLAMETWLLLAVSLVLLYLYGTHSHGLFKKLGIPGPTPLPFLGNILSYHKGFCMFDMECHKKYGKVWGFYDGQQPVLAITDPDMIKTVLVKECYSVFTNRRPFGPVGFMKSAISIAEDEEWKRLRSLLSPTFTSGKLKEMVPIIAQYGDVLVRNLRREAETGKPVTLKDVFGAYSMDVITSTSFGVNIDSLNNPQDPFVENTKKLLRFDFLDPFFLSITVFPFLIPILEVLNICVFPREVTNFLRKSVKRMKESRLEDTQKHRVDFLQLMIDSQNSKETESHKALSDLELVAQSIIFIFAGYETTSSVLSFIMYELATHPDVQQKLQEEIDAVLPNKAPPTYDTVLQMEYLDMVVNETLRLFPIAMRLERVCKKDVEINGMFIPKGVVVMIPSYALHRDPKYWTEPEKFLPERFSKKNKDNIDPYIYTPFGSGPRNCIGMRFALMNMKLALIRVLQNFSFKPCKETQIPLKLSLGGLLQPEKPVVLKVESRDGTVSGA
Chain of Lysosomal acid glucosylceramidase (Homo sapiens) (P04062 whole entry, looked up): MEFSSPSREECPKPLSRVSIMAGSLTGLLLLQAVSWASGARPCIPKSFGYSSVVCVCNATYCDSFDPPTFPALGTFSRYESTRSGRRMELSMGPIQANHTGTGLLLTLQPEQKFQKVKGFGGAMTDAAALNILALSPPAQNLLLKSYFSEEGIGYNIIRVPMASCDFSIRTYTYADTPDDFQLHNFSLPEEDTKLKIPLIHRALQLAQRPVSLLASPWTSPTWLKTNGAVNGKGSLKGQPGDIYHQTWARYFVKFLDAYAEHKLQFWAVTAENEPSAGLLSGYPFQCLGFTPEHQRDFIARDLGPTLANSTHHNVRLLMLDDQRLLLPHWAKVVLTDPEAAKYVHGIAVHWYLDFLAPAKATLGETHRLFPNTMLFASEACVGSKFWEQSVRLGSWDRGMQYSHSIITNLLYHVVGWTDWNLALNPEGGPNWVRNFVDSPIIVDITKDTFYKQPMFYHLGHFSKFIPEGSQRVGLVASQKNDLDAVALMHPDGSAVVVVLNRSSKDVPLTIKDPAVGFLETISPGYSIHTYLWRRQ
Chain of Cytochrome P450 1A2 (Homo sapiens) (P05177 whole entry, looked up): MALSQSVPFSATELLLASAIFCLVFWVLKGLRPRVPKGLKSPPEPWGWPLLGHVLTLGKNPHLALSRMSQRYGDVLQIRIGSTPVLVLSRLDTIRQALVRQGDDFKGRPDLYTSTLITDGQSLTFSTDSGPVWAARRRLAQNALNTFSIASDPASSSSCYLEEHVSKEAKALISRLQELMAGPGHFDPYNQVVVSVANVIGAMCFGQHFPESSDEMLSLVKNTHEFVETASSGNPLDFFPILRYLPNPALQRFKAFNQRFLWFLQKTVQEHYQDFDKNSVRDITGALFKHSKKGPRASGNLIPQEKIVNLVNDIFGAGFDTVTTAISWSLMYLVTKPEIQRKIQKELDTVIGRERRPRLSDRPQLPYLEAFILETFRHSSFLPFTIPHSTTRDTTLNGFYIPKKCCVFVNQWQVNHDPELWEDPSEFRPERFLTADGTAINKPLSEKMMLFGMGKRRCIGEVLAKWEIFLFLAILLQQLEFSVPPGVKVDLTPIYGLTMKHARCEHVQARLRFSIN
Chain of Cytochrome P450 2C19 (Homo sapiens) (P33261 whole entry, looked up): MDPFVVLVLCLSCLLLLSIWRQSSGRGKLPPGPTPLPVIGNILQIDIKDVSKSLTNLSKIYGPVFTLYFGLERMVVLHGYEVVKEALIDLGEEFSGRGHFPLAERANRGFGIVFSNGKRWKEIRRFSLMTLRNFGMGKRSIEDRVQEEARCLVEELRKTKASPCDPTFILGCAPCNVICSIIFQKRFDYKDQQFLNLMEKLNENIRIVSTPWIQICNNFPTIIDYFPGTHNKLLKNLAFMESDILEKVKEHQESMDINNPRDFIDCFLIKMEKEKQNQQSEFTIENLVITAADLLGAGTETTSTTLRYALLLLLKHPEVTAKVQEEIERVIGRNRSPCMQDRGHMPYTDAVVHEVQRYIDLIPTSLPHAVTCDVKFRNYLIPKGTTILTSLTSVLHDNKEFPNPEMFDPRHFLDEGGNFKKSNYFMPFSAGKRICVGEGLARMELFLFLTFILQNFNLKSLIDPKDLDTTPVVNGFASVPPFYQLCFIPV
Chain of Dual specificity protein kinase CLK4 (Homo sapiens) (Q9HAZ1 whole entry, looked up): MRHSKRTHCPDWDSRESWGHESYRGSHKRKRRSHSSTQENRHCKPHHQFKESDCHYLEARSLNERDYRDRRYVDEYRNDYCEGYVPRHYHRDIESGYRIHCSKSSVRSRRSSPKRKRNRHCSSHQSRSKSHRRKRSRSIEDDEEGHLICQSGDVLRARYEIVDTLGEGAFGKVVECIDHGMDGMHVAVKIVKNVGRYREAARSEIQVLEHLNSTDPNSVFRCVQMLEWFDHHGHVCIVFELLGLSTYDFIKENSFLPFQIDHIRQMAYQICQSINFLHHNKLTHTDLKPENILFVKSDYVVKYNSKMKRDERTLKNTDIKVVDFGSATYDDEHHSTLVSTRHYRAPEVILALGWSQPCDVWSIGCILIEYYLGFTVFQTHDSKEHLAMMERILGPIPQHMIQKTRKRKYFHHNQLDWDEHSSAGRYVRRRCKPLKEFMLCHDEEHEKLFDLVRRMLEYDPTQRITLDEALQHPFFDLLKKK
Chain of 3',5'-cyclic-AMP phosphodiesterase 4B (Homo sapiens) (Q07343 whole entry, looked up): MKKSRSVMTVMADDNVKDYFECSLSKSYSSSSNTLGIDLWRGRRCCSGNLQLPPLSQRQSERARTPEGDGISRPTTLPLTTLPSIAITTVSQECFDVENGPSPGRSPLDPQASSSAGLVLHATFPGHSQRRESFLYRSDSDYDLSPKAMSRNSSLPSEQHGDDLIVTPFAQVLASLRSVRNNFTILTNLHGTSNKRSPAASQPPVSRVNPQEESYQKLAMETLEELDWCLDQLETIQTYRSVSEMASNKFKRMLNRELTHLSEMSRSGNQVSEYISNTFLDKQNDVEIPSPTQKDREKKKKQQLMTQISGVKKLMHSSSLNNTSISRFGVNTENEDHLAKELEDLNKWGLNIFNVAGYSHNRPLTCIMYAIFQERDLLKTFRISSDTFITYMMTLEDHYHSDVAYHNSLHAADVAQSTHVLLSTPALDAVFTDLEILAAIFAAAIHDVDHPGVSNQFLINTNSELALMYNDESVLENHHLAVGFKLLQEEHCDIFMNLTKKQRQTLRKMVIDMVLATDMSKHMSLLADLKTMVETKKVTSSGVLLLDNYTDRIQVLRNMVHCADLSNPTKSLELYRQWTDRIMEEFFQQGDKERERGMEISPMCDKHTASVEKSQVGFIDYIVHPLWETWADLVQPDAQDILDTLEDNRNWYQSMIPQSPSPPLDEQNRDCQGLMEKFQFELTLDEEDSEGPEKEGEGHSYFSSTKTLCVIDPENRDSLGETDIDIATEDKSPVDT
Chain of Cytochrome P450 2D6 (Homo sapiens) (P10635 whole entry, looked up): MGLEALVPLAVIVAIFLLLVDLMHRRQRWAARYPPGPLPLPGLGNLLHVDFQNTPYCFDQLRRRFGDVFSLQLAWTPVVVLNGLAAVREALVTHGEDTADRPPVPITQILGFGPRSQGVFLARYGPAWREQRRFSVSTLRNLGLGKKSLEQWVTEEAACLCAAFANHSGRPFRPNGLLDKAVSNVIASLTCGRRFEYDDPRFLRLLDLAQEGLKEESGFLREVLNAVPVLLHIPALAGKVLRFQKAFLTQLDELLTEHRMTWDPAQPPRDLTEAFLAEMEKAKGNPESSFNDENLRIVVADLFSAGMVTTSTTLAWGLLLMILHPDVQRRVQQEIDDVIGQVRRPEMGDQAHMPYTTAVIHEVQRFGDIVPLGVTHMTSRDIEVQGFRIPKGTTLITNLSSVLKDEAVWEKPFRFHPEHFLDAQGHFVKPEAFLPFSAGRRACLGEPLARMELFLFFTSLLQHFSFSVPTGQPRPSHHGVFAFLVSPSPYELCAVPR

On to `N#CCCn1c(=O)c(-c2cccc(C#N)c2)nc2cnc(Oc3cccc(Cl)c3)nc21`, for which the outcome in assay [1] was inactive. For the same compound, the Potency result in assay [2] and in assay [3] was “inactive” each time.

Take `COc1ccc(Oc2ncc3nc(-c4ccc(F)cc4)c(=O)n(C[C@H]4CCCO4)c3n2)cc1`: the Potency in assay [4] is > 11.4 µM. Also, the Potency result in assay [2], in assay [5] and in [6] was “inactive” throughout.

As to `CCNc1ncc2nc(C)c(=O)n(CCc3ccccc3)c2n1`, the Potency is > 11.4 µM in assay [4], 1.58 µM (active) in assay [7], 0.316 µM (active) in [9] and 7.94 µM (active) in assay [3]. In addition, the compound was called inactive in assay [1] and in assay [8].

As for `COCCn1c(=O)c(-c2cccc(C#N)c2)nc2cnc(OCc3ccccc3)nc21`, the Potency in [7] is 12.6 µM (active). The Potency entry in assay [2], in [9], in [5] and in [6] was “inactive” each time. The compound was classed as inactive in assay [8].

For the compound `Cn1c(=O)c(-c2ccccc2)nc2cnc(N3CCOCC3)nc21`, the Potency in assay [7] was 2 µM (active). Further, in [1], the outcome was inactive. Also, the Potency result in assay [2], in assay [10], in [3] and in assay [6] was “inactive” throughout.

Consider `FC(F)(F)c1ccccc1-c1nc(NCc2cccnc2)c2ccccc2n1`, for which the Potency in assay [4] was > 11.4 µM; in assay [7], 2 µM (active); in assay [9], 3.98 µM (active). The outcome in [1] and in [8] was inactive. Also, the Potency result in [5] is “inactive”.

With `COc1ccc(-n2c(=O)c(-c3cccs3)nc3cnc(N4CCN(C)CC4)nc32)cc1`, in [4], the Potency was > 11.4 µM. The compound was called inactive in assay [1] and in assay [8]. Also, the Potency entry in [2], in assay [5] and in assay [6] was “inactive” throughout.

Consider `COc1ccc2[nH]cc(CCNc3ncncc3-c3ccccc3OC)c2c1`, for which the Potency is > 11.4 µM in assay [4]; 0.251 µM (active) in assay [11]; 0.126 µM (active) in assay [10]; 1.26 µM (active) in assay [12]; 0.0794 µM (active) in assay [9]; 25.1 µM (active) in [5]. The compound was called inactive in [1] and in assay [8]. The Potency result in [2] is “inactive”.

As to `Clc1ccccc1-c1nc(Nc2ccncc2)c2ccccc2n1`, the Potency is 0.501 µM (active) in assay [7], 3.98 µM (active) in [10], 5.01 µM (active) in [9] and 7.94 µM (active) in assay [5].

Regarding `COc1ccc2[nH]cc(CCNc3cc(-c4ccccc4OC)ncn3)c2c1`, the Potency in [4] was > 11.4 µM; in assay [7] it was 1.58 µM (active); in [10], 6.31 µM (active); in assay [9] it was 3.16 µM (active); in [5], 25.1 µM (active). In addition, the compound was classed as inactive in assay [1] and in assay [8]. Further, the Potency result in assay [2] is “inactive”.

As for `O=c1c(-c2ccccc2)nc2cnc(N3CCOCC3)nc2n1CCc1ccccc1`, the results for the Potency in [4] and in assay [11] were > 11.4 µM and 7.94 µM (active), respectively. Besides, the Potency result in assay [3] and in [6] was “inactive” in each case.

Consider `N#CCCn1c(=O)c(-c2ccc(Cl)cc2)nc2cnc(N3CCOCC3)nc21`, for which the Potency was > 11.4 µM in [4] and 15.8 µM (active) in assay [7]. Further, the outcome in assay [1] was inactive. Also, the Potency result in assay [2], in assay [11], in assay [5] and in [6] was “inactive” throughout.

For the compound `CN(Cc1ccco1)c1ncnc2ccc(-c3cccc(NS(C)(=O)=O)c3)cc12`, the Potency is > 11.4 µM in assay [4]; 0.398 µM (active) in assay [7]; 7.94 µM (active) in assay [9]; 7.94 µM (active) in assay [5]; 7.94 µM (active) in assay [6]. In addition, the compound was called inactive in assay [1] and in assay [8].

With `COCCn1c(=O)c(-c2ccc(F)cc2)nc2cnc(Nc3cccc(OC)c3)nc21`, the Potency in assay [4] is > 11.4 µM; in assay [7] it was 3.16 µM (active). In addition, the Potency result in assay [2] and in assay [3] was “inactive” each time.

For `COc1ncc2nc(-c3ccccc3)c(=O)n(CCc3ccccc3)c2n1`, the Potency in [4] was > 11.4 µM. Moreover, in assay [1], the result was inactive. The Potency entry in assay [5] and in assay [6] was “inactive” throughout.

For `Cc1ccccc1-c1nc(Nc2ccncc2)c2ccccc2n1`, the Potency in assay [7] is 0.794 µM (active); in assay [10], 6.31 µM (active); in [5], 25.1 µM (active). Besides, the compound was classed as inactive in assay [1] and in assay [8].

Consider `CN(C)c1ccc(-c2nccc(Nc3ccc(F)cc3)n2)cc1`, for which, in assay [1], the compound was classed as inactive. The Potency entry in assay [2] was “inactive”. In addition, the Potency in [9] was 3.16 µM (active); in assay [3], 17.8 µM (active).

For the compound `COCCNc1ncnc2ccc(-c3ccccc3OC)cc12`, the Potency in assay [4] was > 11.4 µM; in assay [7], 2 µM (active); in assay [9], 5.01 µM (active); in assay [3] it was 15.8 µM (active). In assay [2], the Potency entry is “inactive”.
